Hit rate of the full screen: of about 2,300 compounds, about 1,200 (52%) were called active. Not shown: some 34% with an inconclusive outcome. Calls come from the whole dose curve; as a rule, active = well fitted inhibition curve with a large enough effect; inconclusive = small, poorly fitted or top-dose-only effect, or effect the other way; inactive = no such curve, though single readings can be large or run the other way. The set was probably picked from earlier hits. Some of the results follow.
Assay: Confirmation screen for delayed death inhibitors of the malarial parasite plastid, 48 hour incubation; note: nearly all actives have a fitted effect of over 65% in size
Details: P. falciparum-infected erythrocytes, luciferase growth; series mostly up to 28.7 µM; activity change, negative = inhibition: at the top concentration
How it was run: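 Single-generation (48 h, 37 C) exposure of integrated firefly luciferase-reporter P. falciparum in red cells, 0.1% parasitemia at 2% hematocrit, Albumax-supplemented RPMI. Falling luciferase signal marks parasite growth inhibition.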
% is set by controls: 0 for no effect and ±100 for the full control effect; potency is the fitted concentration of half-maximal effect.

Row | SMILES | Potency | activity change, negative = inhibition
1 | Cc1cc[n+]2cc(-c3cccc([N+](=O)[O-])c3)c(-c3cccc([N+](=O)[O-])c3)cc2c1 | 0.631 µM (active) | 
2 | C=C1C(=O)O[C@@H]2[C@H]1CC[C@H](C)[C@]1(O)CCC(=O)[C@@]21C | 12.6 µM (active) | 
3 | CCC(=O)c1ccc(OCC(O)CNC(C)c2ccccc2)cc1 (stereo not drawn) | 11.2 µM (active) | 
4 | O=S(=O)(Nc1ccc(O)c(Sc2nc3ccccc3s2)c1)c1cccc2ccccc12 | 15.8 µM (active) | 
5 | O=C(CCl)Nc1cccc(S(=O)(=O)NC2=NCCC2)c1 | 1.26 µM (active) | 
6 | COc1cc2c(cc1OC)CN(C(=O)c1cccc(S(=O)(=O)N3CCc4ccccc43)c1)CC2 | 11.2 µM (active) | 
7 | O=C(CC(SCCO)c1ccc(F)cc1)c1ccco1 (stereo not drawn) |  | -19.4% (inactive)
8 | CCCNC(=O)C(Cc1ccc(F)cc1)NC(=O)c1ccccc1 (stereo not drawn) | 10 µM (active) | 
9 | O=C(CCN1C(=O)/C(=C\c2ccc(F)cc2)SC1=S)Nc1ccccc1 |  | 7.17% (inactive)
10 | Cc1cccc(-c2c(NC(=O)c3ccco3)oc3ccc(Cl)cc3c2=O)c1 |  | -26.2% (inactive)
11 | Fc1ccc(CNc2ccc(N3CCN(Cc4ccccc4)CC3)cc2)cc1 | 12.6 µM (active) | 
12 | Cc1ccc(C)c(C(=O)CN2C3=NCCCN3c3ccccc32)c1 | 12.6 µM (active) | 
13 | COC(=O)C1=C(C)Nc2ncnn2C1c1ccccn1 (stereo not drawn) |  | -2.2% (inactive)
14 | O=[N+]([O-])c1ccc(Sc2cccc3cccnc23)c([N+](=O)[O-])c1 | 4.47 µM (active) | 
15 | Cc1cc(C(=O)N2CCCC(N3CCN(c4cccc(C(F)(F)F)c4)CC3)C2)c(C)o1 (stereo not drawn) | 12.6 µM (active) | 
16 | O=C(NC1CCN(Cc2ccccc2)CC1)C1CCN(c2nnc(-n3cccc3)s2)CC1 | 10 µM (active) | 
17 | O=C(C1CCC1)N1CCc2cc(S(=O)(=O)NCc3ccco3)ccc21 |  | 22.7% (inactive)
18 | O=C(NCc1cccnc1)/C(=C\c1ccc(-c2cccc(Cl)c2)o1)S(=O)(=O)c1ccccc1 | 12.6 µM (active) | 
19 | C/C(=N\NC(=S)NCC(C)(C)C)c1cc(F)cc(F)c1O | 11.2 µM (active) | 
20 | O=C(CCl)Nc1cccc2ncccc12 | 4.47 µM (active) | 
21 | COc1ccc(C(=O)NCCc2c[nH]c3ccccc23)cc1[N+](=O)[O-] |  | -4.64% (inactive)
22 | CCCCNC(=O)c1onc(CSc2cccc3ccccc23)c1C(=O)O |  | -3.23% (inactive)

Row | SMILES | Potency | activity change, negative = inhibition
23 | NC(=O)c1ccc(NC(=O)C#Cc2ccccc2)cc1 | 5.01 µM (active) | 
24 | COc1ccc(CCC(C)N2CCC(Oc3ccc(C(=O)N4CCCC4)cc3)CC2)cc1 (stereo not drawn) | 12.6 µM (active) | 
25 | COc1ccccc1-c1cc(C(=O)N/N=C/c2sccc2C)c2ccccc2n1 | 3.98 µM (active) | 
26 | CC(=O)Nc1ccc(OCc2cccc3ccccc23)cc1 | 12.6 µM (active) | 
27 | Cc1ccc(S(=O)(=O)C2(C(=O)N3CCCCCC3)CC2)cc1 |  | -19.3% (inactive)
28 | CSc1ccc(CNC(=O)C(C)n2nc(C)c3c(C)n(-c4ccccc4)nc3c2=O)cc1 (stereo not drawn) | 14.1 µM (active) | 
29 | O=C(C[n+]1ccccc1)Nc1ccc(Cl)c([N+](=O)[O-])c1 | 12.6 µM (active) | 
30 | CC(C)(C(=O)N[C@H](CO)c1ccccc1)C(=O)N[C@H](CO)c1ccccc1 |  | -2.48% (inactive)
31 | Cc1ccccc1-c1cc(C(=O)n2cccn2)c2cc(Cl)ccc2n1 |  | -11% (inactive)
32 | CCOc1ccc(CCn2c(-c3ccco3)nc3ccccc3c2=O)cc1OCC | 10 µM (active) | 
33 | COc1ccc([C@@]2(C(C)C)ON(c3ccccc3C(F)(F)F)C2=O)cc1 | 1.12 µM (active) | 
34 | Cn1c(Cc2cccc3ccccc23)nnc1SCc1ccc([N+](=O)[O-])cc1 | 14.1 µM (active) | 
35 | O=C(Nc1ccc(F)cc1)c1ccc(CN2CCc3ccccc3C2)cc1 | 12.6 µM (active) | 
36 | O=S(=O)(c1ccc(Cl)c(Cl)c1)c1snnc1-c1ccccc1 | 12.6 µM (active) | 
37 | Cc1ccc(C(=O)NC2CCCC2)cc1S(=O)(=O)N1CCCCC1 | 11.2 µM (active) | 
38 | CCCCSc1nnc(-c2cc3c(C(F)(F)F)nn(C)c3s2)n1C | 12.6 µM (active) | 
39 | Cc1ccc(NC(=O)c2cc(S(=O)(=O)N3CCc4ccccc43)cn2C)cc1 | 11.2 µM (active) | 
40 | O=C(CNC(=O)c1ccco1)OCC(=O)c1ccccc1 |  | 2.63% (inactive)
41 | COc1ccc(/C=C2\N=C(SC)N(c3ccccc3OC)C2=O)cc1 | 14.1 µM (active) | 
42 | COc1ccccc1N(Cc1ccccc1)S(=O)(=O)c1cccc(C(=O)Nc2ccccn2)c1 | 8.91 µM (active) | 
43 | Cc1cc(OCCN2CCN(S(=O)(=O)c3ccccc3F)CC2)ccc1C(C)C |  | -46.5% (inactive)
44 | CC(C)OCCCNc1ncnc2c1[nH]c1ccc(F)cc12 | 4.47 µM (active) | 

Row | SMILES | Potency | activity change, negative = inhibition
45 | CSc1ccccc1OCc1cc(C(=O)N2C[C@H]3CC[C@H]2C3)no1 |  | -29.5% (inactive)
46 | O=[N+]([O-])c1c(Nc2ccccc2O)cc(Cl)c2nonc12 | 5.62 µM (active) | 
47 | COc1ccc(S(=O)(=O)N(C)c2ccc(C(=O)Nc3cccnc3)cc2)cc1OC | 14.1 µM (active) | 
48 | O=C(c1cc(COc2cccc(C(F)(F)F)c2)on1)N1CCC(Oc2cccnc2)CC1 | 12.6 µM (active) | 
49 | Cc1c(/C=N/NC(=O)c2cccs2)c2ccccc2n1Cc1ccccc1Cl | 4.47 µM (active) | 
50 | CCOc1ccccc1NC(=O)/C(C#N)=C/c1cccnc1 | 14.1 µM (active) | 
51 | CCC(=O)NCCc1cc2ccc(C)cc2[nH]c1=O |  | -7.04% (inactive)
52 | CCOc1ccc(S(=O)(=O)N2CCCC(C(=O)NC3CC3)C2)cc1Cl (stereo not drawn) | 12.6 µM (active) | 
53 | Cc1c(CC(=O)N2C[C@H]3C[C@@H](C2)c2cccc(=O)n2C3)c(=O)oc2cc3occ(C(C)(C)C)c3cc12 | 12.6 µM (active) | 
54 | COc1ccc(CN(C(=O)/C=C/C(=O)c2ccc(OC)cc2O)C(C(=O)NC2CCCCC2)c2ccncc2)cc1 (stereo not drawn) | 7.94 µM (active) | 
55 | C=CCNC(=O)c1onc(CSc2cccc(Cl)c2)c1C(=O)O |  | 6.09% (inactive)
56 | COc1cccc(NC(=O)CSc2ccc3nnc(CCNC(=O)c4ccccc4)n3n2)c1 | 15.8 µM (active) | 
57 | CC1CCN(CCNC(=O)C2CCN(S(=O)(=O)c3cccc4nsnc34)CC2)CC1 | 14.1 µM (active) | 
58 | CC(C)(C)OC(=O)[C@H](Cc1ccccc1)NC(=O)c1nc[nH]c1C(=O)N1CCN(C(=O)OC(C)(C)C)CC1 | 12.6 µM (active) | 
59 | CCc1ccccc1Nc1nc(N)nc(COC(=O)CCC(=O)c2ccc(F)cc2)n1 | 8.91 µM (active) | 
60 | CCOc1ccc(-c2c(C(=O)N/N=C/c3ccc(OC(C)C)cc3)nnn2-c2nonc2N)cc1 | 15.8 µM (active) | 
61 | COc1ccccc1OCC(=O)NNc1c2ccccc2nc2ccccc12 | 10 µM (active) | 
62 | NC(=O)C1CCN(c2nc(C3CC3)nc3c2nnn3Cc2ccccc2Cl)CC1 | 4.47 µM (active) | 
63 | CC(=O)Nc1cccc(Oc2ncnc3scc(-c4ccc(C(C)C)cc4)c23)c1 | 11.2 µM (active) | 
64 | N#C/C(=C\c1ccc(-c2ccc(C(=O)O)cc2)o1)C(=O)Nc1ccc(F)cc1 | 14.1 µM (active) | 
65 | CCc1nc(Nc2ccncc2)c2oc3ccccc3c2n1 | 10 µM (active) | 
66 | O=C(Nc1nnc(SCc2ccc(F)cc2)s1)c1ccccn1 | 3.55 µM (active) | 

Row | SMILES | Potency | activity change, negative = inhibition
67 | Fc1ccc(Nc2nc(N3CCOCC3)nc(N3CCOCC3)n2)cc1 | 14.1 µM (active) | 
68 | OC(c1cc(C(F)(F)F)nc2c(C(F)(F)F)cccc12)C1CCCCN1 (stereo not drawn) | 0.0447 µM (active) | 
69 | O=C(CC1Sc2ccccc2NC1=O)OCc1cc(=O)oc2cc(O)ccc12 (stereo not drawn) | 11.2 µM (active) | 
70 | CCc1ccc(NC(=O)CN(c2cc(C)cc(C)c2)S(=O)(=O)c2c(C)[nH]c(=O)[nH]c2=O)cc1 | 12.6 µM (active) | 
71 | CCCCNc1nc2sc3c(c2c(=O)n1-c1cccc(Cl)c1)CCN(C)C3 | 3.55 µM (active) | 
72 | CCCc1c(C)c2cccc(C)c2[nH]c1=O |  | -16.3% (inactive)
73 | CN(C)S(=O)(=O)c1ccc(Cl)c(NC(=O)CN2C(=O)NC(C)(C3CC3)C2=O)c1 (stereo not drawn) | 14.1 µM (active) | 
74 | O=C(c1ccc(Cl)cc1)C(CN1CCCC1)c1ccccc1 (stereo not drawn) | 10 µM (active) | 
75 | CCn1c2ccccc2c2c3ncc4cccn4c3ccc21 | 14.1 µM (active) | 
76 | COc1ccccc1OCC(=O)Nc1cc(Cl)ccc1Oc1ccccc1 |  | -11.9% (inactive)
77 | CC(C)CC1NC(=S)N(Cc2ccccc2)C1=O (stereo not drawn) | 5.01 µM (active) | 
78 | COc1ccc(CCNc2cc(C)nc3c(-c4ccc(Cl)cc4)c(C)nn23)cc1OC | 12.6 µM (active) | 
79 | CC1=NCCN1CCNC(=O)Nc1ccc(F)cc1 |  | 2.48% (inactive)
80 | Cc1ccc(Nc2nc(NCc3ccco3)c3ccccc3n2)cc1 | 2 µM (active) | 
81 | COc1cc2c(cc1NC(=O)c1ccc(C(C)(C)C)cc1)CCCC2 | 11.2 µM (active) | 
82 | C/C=C(\C)CN1CCc2cc(OC)c(OC)cc2C1 |  | -12.9% (inactive)
83 | CCC1OC(=O)C[C@@H](O)[C@H](C)[C@@H](OC2OC(C)CC(N(C)C)C2O)[C@@H](CC=O)C[C@@H](C)C(=O)/C=C/[C@]2(C)OC2C1C (stereo partly drawn) | 11.2 µM (active) | 
84 | Cc1ccc(Nc2nc(=O)c3cccnc3s2)c(Br)c1 |  | -21.6% (inactive)
85 | CCCCN(C)C(=O)C1CCC(CNS(=O)(=O)c2ccc3c(c2)CC(C)N3C(=O)C2CC2)CC1 (stereo not drawn) | 12.6 µM (active) | 
86 | COc1cc2cc(CN(CCc3ccccc3C)C(=S)NCCCN3CCOCC3)c(=O)[nH]c2cc1OC | 7.94 µM (active) | 
87 | COC(=O)c1ccc(C2N=C(c3cccs3)CC(c3ccccc3O)N2)cc1 (stereo not drawn) | 8.91 µM (active) | 
88 | C[C@H](NC(=O)c1nc[nH]c1C(=O)N[C@H](C)c1ccccc1)C(=O)OCc1ccccc1 |  | -22.9% (inactive)

Source: PubChem BioAssay AID504850 (National Center for Advancing Translational Sciences (NCATS), 2011)
